Screening results: PubChem BioAssay, National Center for Advancing Translational Sciences (NCATS)
VP16 counter = VP16 counterscreen qHTS for inhibitors of ROR gamma transcriptional activity. Drosophila S2 Gal4-VP16 UAS-luciferase, luminescence, 20 h. Potency, µM (doses to about 53.6 µM), without a hit: top-dose activity, negative = inhibition, most hits filed as inhibitors. 3.5% of 310,000 active;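 also: Gal4-VP16 expression switched on by copper sulfate through the metallothionein promoter; potency is read from the fitted curve at half-maximal effect; % is scaled to controls: 0 for no effect and ±100 for the full control effect; nearly all actives have a fitted effect of over 50% in size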
SW480 rereplic = A quantitative high throughput screen for small molecules that induce DNA re-replication in SW480 colon adenocarcinoma cells | SW480 DNA re-replication, Hoechst DNA content imaging, 48 h | Potency, µM (series often up to 46.1 µM), for inactives: top-dose re-replication activation, hits mostly activators | 1.8% of 340,000 active | AID 624297, 2012; also: potency is read from the fitted curve at half-maximal effect; % of control where 0% means no effect; nearly all actives have a fitted effect of over 55% in size
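SW480 cells exposed to compounds for 48 hr at 37 C, 5% CO2, then Hoechst-stained 40 min. Nuclear DNA content imaged by fluorescence scanning (405 nm excitation, 500-530 nm emission); re-replication scored as increased high-intensity nuclei.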
RORgamma inh = qHTS for inhibitors of ROR gamma transcriptional activity; AID 2551, 2010; 5.4% of 310,000 active; Drosophila S2 Gal4-RORgamma UAS-luciferase reporter, 20 h; Potency, µM (top dose mostly 53.6 µM), without a hit: at the top dose activity change, negative = inhibition, usual class: inhibitors; also: potency is read from the fitted curve at half-maximal effect; % is scaled to controls: 0 for no effect and ±100 for the full control effect; nearly all actives have a fitted effect of over 60% in size
Target sequence (P51450 whole entry, looked up, the tested form may be a part): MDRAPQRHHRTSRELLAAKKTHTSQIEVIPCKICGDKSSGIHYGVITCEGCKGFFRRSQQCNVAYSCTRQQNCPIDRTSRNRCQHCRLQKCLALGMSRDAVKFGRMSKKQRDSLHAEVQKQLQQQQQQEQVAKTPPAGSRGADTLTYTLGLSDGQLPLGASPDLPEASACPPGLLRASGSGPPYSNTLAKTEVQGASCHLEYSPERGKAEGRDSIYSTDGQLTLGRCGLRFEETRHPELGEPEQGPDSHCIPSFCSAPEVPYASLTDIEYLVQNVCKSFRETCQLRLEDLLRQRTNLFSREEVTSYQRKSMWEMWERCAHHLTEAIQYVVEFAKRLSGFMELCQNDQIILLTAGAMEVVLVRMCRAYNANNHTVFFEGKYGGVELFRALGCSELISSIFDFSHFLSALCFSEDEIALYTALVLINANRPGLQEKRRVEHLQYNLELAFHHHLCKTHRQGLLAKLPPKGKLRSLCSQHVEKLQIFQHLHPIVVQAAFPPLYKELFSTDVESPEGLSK
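In this cell-based reporter format, copper sulfate (700 uM final) drives Gal4–ROR gamma fusion expression from a metallothionein promoter in Drosophila Schneider cells; compounds preincubated 1 hr, reporter read after 20 hr at ambient temperature.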
IL1B secr inh = qHTS for Inhibitors of Inflammasome Signaling: IL-1-beta AlphaLISA Primary Screen | 4.7% of 360,000 active | THP-1 LPS/ATP IL-1B secretion, AlphaLISA, 16 h; active compounds read low | activity change, % at 57.5 µM; in the data active = activity change below about -50%; inconclusive = mostly about -30% to -49%; also: % is scaled to controls: 0 for no effect and ±100 for the full control effect
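THP-1 cells pretreated 1 hr with compounds (up to 57.5 uM final), then stimulated with LPS (250 ng/mL final) plus ATP (1.25 mM final); secreted IL-1B measured by AlphaLISA after 16 hr, decreased signal indicating inhibition.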
MCF10A rerep = A quantitative high throughput screen for small molecules that induce DNA re-replication in MCF 10a normal breast cells; MCF 10A DNA re-replication, Hoechst nuclear intensity, 48 h; Potency, µM (top dose mostly 46.1 µM), without a hit: at the top dose activity, positive = re-replication, actives largely listed as activators; 2.9% of 350,000 active; AID 624296, 2012; also: potency is read from the fitted curve at half-maximal effect; % of control where 0% means no effect; nearly all actives have a fitted effect of over 50% in size
An asterisk follows results filed as active; i = inactive; ? = inconclusive; / = no result shown; [ ] = dose if it differs, or a comment. Shown are actives, neighbours in structure and some others; about 11% of the full set was active somewhere. Unless noted, calls follow the shape of the dose curve; as a rule, active = well fitted curve in the direction sought with a large enough effect; inconclusive = small, poorly fitted or top-dose-only effect, or another doubt; inactive = no such curve, though single readings can be large; an effect the other way counts as inactive or inconclusive.

SMILES	VP16 counter	SW480 rereplic	RORgamma inh	IL1B secr inh	MCF10A rerep
COc1cccc(CNc2nc3cc(-c4cscc4C)sc3c(=O)n2C)c1	/	/	/	-57*	/
C[C@@H]1CC2(OC[C@]3(C)O[C@H]23)O[C@H]2C[C@@]3(C)[C@@H]4CC[C@H]5C(C)(C)C(O[C@@H]6OC[C@@H](O)[C@H](O)[C@H]6O)CC[C@@]56C[C@@]46CC[C@]3(C)[C@@H]12 (stereo not given in full)	1%	/	2%	/	/
Fc1ccccc1-c1nc(NCc2ccco2)c2ccccc2n1	12%	-1%	?	0	-2%
Cc1cc(/C=N/NC(=O)c2cccc(F)c2)c(C)n1-c1ccccc1	13µM*	4%	5.6µM*	-26	18µM*
CCOC(=O)C1(C)CCCN(C(=O)c2cc(C)oc2C)C1 (stereo not given)	/	/	/	12	/
COc1cc(-c2cc(=O)c3c(O)cc(O)cc3o2)ccc1O	5%	8%	9%	-64*	?
O=C(NCc1cccc(C(F)(F)F)c1)c1csc([C@@H]2C[C@H](O)[C@@H](CO)O2)n1	/	/	/	45	/
O=C(NC(=S)Nc1ccc(Br)cc1)C1CCCCC1	7.9µM*	18%	5µM*	0	11%
COc1ccc(CCN2C(=S)NC3CC2(C)Oc2ccc([N+](=O)[O-])cc23)cc1OC (stereo not given)	?	16µM*	16µM*	-21	25%
COc1ccccc1/C=C/C(=O)NC(=S)NC(C)C	-4%	16µM*	?	-8	?
O=C(CCN1N=C(c2ccccc2)CCC1=O)NC1CCCCC1	/	/	/	-51*	/
CC[C@]12c3[nH]c4cc(CCC(=O)N(C)C)ccc4c3CCN1C(=O)[C@@H](CC(=O)NCc1ccc(OC)c(OC)c1)C[C@@H]2C(=O)N1CCN(C(=O)c2ccco2)CC1	/	-16%	/	20	-8%
COc1ccc(C(=O)NNc2ccccc2)cc1	3%	2%	30%	6	8%
O=C(/C=C/c1ccc(Br)cc1)NC(=O)c1ccccc1O	-29%	?	?	-95*	5%[9.22 µM]
CCCCOc1ccc(CONS(=O)(=O)c2ccc(NC(C)=O)cc2)cc1Cl	-29%	-1%	-18%	-103*	21µM*
O=C(c1[nH]c(C(F)(F)F)nc1-c1ccccc1)N1CCN(c2c(Cl)cncc2Cl)CC1	/	/	/	3	/
Oc1ccc(C(=S)N2CCCCCC2)cc1	6%	-3%	8%	3	-2%
Cc1cc(N2CCN(C)CC2)nc2ccc(NC(=S)NCCN3CCc4ccccc4C3)cc12	?	?	?	-1	?
CNc1ccccc1C(C)(C)c1cc(-c2cccc(OC)c2)no1	?	-15%	1.4µM*	7	12%
S=c1[nH]nc(-c2ccco2)n1/N=C/C=C/c1ccccc1	?	-6%	2.5µM*	13	1%
CCCCNc1nc2ccccc2[nH]1	6%	-9%	27%	43	-5%
COC(=O)[C@@]1(Cc2ccc(F)cc2)[C@H]2c3cc(C(=O)N(C)C)n(Cc4ccc(O)c(OC)c4)c3C[C@H]2CN1C(=O)c1ccccc1	-7%	/	?	/	/
O=C(NCCCc1ccccc1)c1ccccc1O	2%	?	?	-20	15µM*
C/C(Cl)=C\Cn1c(NCCc2ccccc2)nc2c1c(=O)n(C)c(=O)n2C	3.5µM*	21%	7.1µM*	-52*	18µM*
CC(=O)c1ccc(Nc2cc(C)nc3c(C)cccc23)cc1	?	1.2µM*	?	-7	23µM*
SMILES	VP16 counter	SW480 rereplic	RORgamma inh	IL1B secr inh	MCF10A rerep
COc1ccccc1N1C(=O)CC(Sc2nc(C)cc(C)n2)C1=O (stereo not given)	-19%	-5%	11µM*	19	6%
CCOc1ccccc1NC(=O)c1cccc(NC(=O)c2ccco2)c1	-25%	7.3µM*	18%	5	6.5µM*
O=C(/C(=C/c1ccccc1)n1cncn1)c1ccc(Cl)cc1Cl	?	?	24%	-100*	?
CC(=O)NC(=S)NNC(=O)C(c1ccccc1)c1ccccc1	-6%	13%	6.3µM*	58	1%
COc1ccc(N2CCN(CCS(=O)(=O)c3cc(Cl)ccc3Cl)CC2)cc1	/	7.3µM*	/	-16	5.8µM*
O=C(CCN1C(=O)c2ccccc2C1=O)N1CCN(c2ccccc2)CC1	-9%	-13%	39%	0	-2%
c1ccc(CNc2ncnc3ccccc23)cc1	11µM*	0%	-45%	?	7%
CCOc1ccc(NC(C(=O)Nc2cccc(C(C)=O)c2)c2ccccc2)cc1 (stereo not given)	27%	3%	?	0	15%
CCc1ccc(NC(=O)C2CCN(S(=O)(=O)c3c(C)noc3C)CC2)cc1	5%	16%	12%	1	1%
CCCC(=O)NC(NC(=S)Nc1ccc(N=Nc2ccccc2)cc1)C(Cl)(Cl)Cl (stereo not given)	?	6%	?	?	13µM*
Clc1cc(Cl)c(OCC#CI)cc1Cl	5.6µM*	?	7.1µM*	/	21µM*
CC(O)[C@H]1CN=C(N)N1CCCCC1CCCCC1 (stereo not given in full)	2%	-14%	-22%	?	-7%
COc1ccc(OC[C@@H](CO)OC)cc1	1%[10 µM]	/	-1%[10 µM]	/	/
Cc1cccc(C)c1NC(=O)CCCN1CC(C)OC(C)C1 (stereo not given)	3%	-2%	-11%	-3	-3%[9.22 µM]
Cc1ccc(CNC(=S)NC2CCCCC2)cc1	4µM*	-8%	4µM*	2	16%
CN(C(=O)COC(=O)c1cnc(Cl)c(Cl)c1)C1CCS(=O)(=O)C1 (stereo not given)	-6%	-1%	-2%	-86*	-3%
O=Nc1onc(-c2ccc([N+](=O)[O-])cc2)c1NO	4.5µM*	3%	3.5µM*	-29	14%
CCCN(CC(=O)Nc1cccc(Br)c1)CC(=O)Nc1ccc(F)c(F)c1F	?	8%	?	-92*	?
Oc1cccc2oc(=S)[nH]c12	/	-12%	/	7	-12%
